High-throughput results as filed in PubChem BioAssay.
Shown are actives, neighbours in structure and some others; about 8.1% of the full set was active somewhere.
SW480 rereplic: induces DNA re-replication in SW480 colon adenocarcinoma cells. SW480 DNA re-replication, Hoechst DNA content imaging, 48 h. Potency, µM (doses to about 46.1 µM), actives largely listed as activators. 1.8% of 340,000 active; note: nearly all actives have a fitted effect of over 55% in size
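Readout is total intensity of Hoechst-stained nuclei, excited at 405 nm and collected at 500-530 nm. Compound treatment lasted 48 hr at 37 C in 5% CO2 before staining.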
ELG1 DNA repair: inhibitors of ELG1-dependent DNA repair in HEK293T cells. HEK293T ELG1-luciferase reporter, luminescence, 16 h; DNA damage induced by 5-fluorouridine. Potency, µM (series often up to 46.1 µM), hits mostly inhibitors. 2.3% of 330,000 active. AID 504467; note: nearly all actives have a fitted effect of over 55% in size
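DMSO vehicle served as the neutral condition. Each well held 2,000 cells given 5-fluorouridine plus compound; after 16 hr at 37 °C/5% CO2, ONE-Glo was added and luciferase measured 30 min later.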
KB-V1 cytotox: kills drug-selected multidrug resistant KB-V1 cells | KB-V1 MDR cells viability, CellTiter-Glo, 72 h | Potency, µM (top dose mostly 46.1 µM), usual class: cytotoxic | 3.4% of 400,000 active | AID 1347076; note: nearly all actives have a fitted effect of over 60% in size
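KB-V1, DMEM (no phenol red) + 10% FBS; cpd pin-transferred, titration series; 72 h, 37 degrees C; CellTiter-Glo, luminescence. Data normalized, curve-fit.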
KB-3-1 tox: KB-3-1 parental cell cytotoxicity; 1.4% of 400,000 active; Potency, µM (doses to about 46.1 µM), usual class: cytotoxic; KB-3-1 viability, CellTiter-Glo ATP luminescence, 72 h; note: nearly all actives have a fitted effect of over 60% in size
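72 h, 37 °C compound treatment of KB-3-1 parental cells; CellTiter-Glo added, 10 min, luminescence read. Data corrected against DMSO-only plates and normalized before curve fitting.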
MCF10A rereplic: DNA re-replication induction in MCF 10a cells. MCF 10A DNA re-replication, Hoechst nuclear intensity, 48 h. Potency, µM (titrated, usually from 46.1 µM), hits mostly activators. 2.9% of 350,000 active; note: nearly all actives have a fitted effect of over 50% in size
A number is an active result; n = inactive; u = inconclusive; x = no result shown; ! = not confirmed by another sample; [ ] = dose if it differs, or a comment. Calls come from the whole dose curve; as a rule, active = well fitted curve in the direction sought with a large enough effect; inconclusive = small, poorly fitted or top-dose-only effect, or another doubt; inactive = no such curve, though single readings can be large; an effect the other way counts as inactive or inconclusive.

SMILES	SW480 rereplic	ELG1 DNA repair	KB-V1 cytotox	KB-3-1 tox	MCF10A rereplic
O=C(Cn1c(=O)c2cccn2c2ccccc21)Nc1ccc(F)cc1F	n	n	n	n	n
C[C@H](NC(=O)c1[nH]cnc1C(=O)Nc1ccc(Cl)cc1)c1ccccc1	n[9.22 µM]	n	u	u	16.4µM
O=C(CSc1ccccc1C(=O)NCc1ccccc1)NC1CCCCCCC1	n	n	3.3µM	n	n
O=C1NCN(c2ccccc2)C12CCN(CCCC(c1ccc(F)cc1)c1ccc(F)cc1)CC2	u	n	u	u	27µM!
COC(=O)Cn1c2ccccc2c2nc3ccccc3nc21	n	n	n	n	n
CNC[C@@H](C)NC[C@@H](Cc1ccccc1)NCCc1ccccc1	0.37µM	n	n	u	n
CC(C)CNC(=O)C(=O)Nc1ccc2c(c1)N(S(=O)(=O)c1cccs1)CCC2	n	u	n	n	n
CC(/C=N\NC(=O)Cn1c(C)nc2ccccc21)=C\c1ccccc1	n	n	u	18µM	n
OCC1OC(n2cnc3c(NO)ncnc32)C(O)C1O (configuration not stated)	x	x	n	u	x
COc1ccc(C2=Nn3c(nnc3-c3ccccc3OC)SC2)cc1OCC1CC1	2.3µM	u	n	u	u
NC(=O)c1cc2c3ccccc3ccn2c1-c1ccccc1	0.73µM	u	0.65µM	1.2µM	u
CCOC(=O)c1c(-c2ccc(-c3ccccc3)cc2)csc1NC(=O)CCN1CCOCC1	n	u	n	u	8.2µM
CCOC(=O)c1nn(-c2ccc3c(c2)CCN3C(C)=O)cc1O	n	u	n	n	15µM
CCOC(=O)/C=C1\SCC(=O)N1CC(=O)NC(c1ccccc1)c1ccccc1	n	n	6.51µM	n	n
COc1cc(C(=O)NCCOc2ccccc2)cc(OC)c1OC	n	n	u	n	n
CCOC(=O)c1cccc(NC(=O)/C=C/c2ccc([N+](=O)[O-])cc2)c1	n	u	4.1µM	n	n
COc1ccc2ccccc2c1CN1CCN(C(=O)c2ccccc2)CC1	n	18µM	n	n	n
COc1cccc(NS(=O)(=O)c2cc(-c3cnc(C4CC4)o3)ccc2C)c1	x	x	7.3µM	4.1µM	x
O=C(c1ccccc1S(=O)(=O)NCC(O)COc1ccc([N+](=O)[O-])cc1)N1CCCCC1 (configuration not stated)	n	n	u	n	n
Cc1cc(NC(=O)c2ccc(Br)cc2)nc(C)n1	n	n	n	n	n
Cn1cnnc1Sc1ccc(C(=O)OCC(=O)Nc2cc(Cl)cc(Cl)c2)cc1[N+](=O)[O-]	n	n	n	n	n
COc1ccc(-c2nc3ccccc3o2)cc1NC(=O)Cc1ccc(Cl)cc1	x	x	n	n	x
Cc1cc(-c2ccc(C(C)C)c(S(=O)(=O)N3CC(=O)Nc4ccccc43)c2)on1	u	n	n	n	u
COc1ccc(NCc2ccc(OC)c(Cn3ccnc3)c2)c(OC)c1	n	n	u	n	n
Cc1cc(C(=O)NC(C)C)on1	n	n	n	n	n
SMILES	SW480 rereplic	ELG1 DNA repair	KB-V1 cytotox	KB-3-1 tox	MCF10A rereplic
CCOc1cc(/C=C2/SC(=S)N(CC3CCCO3)C2=O)ccc1O (configuration not stated)	u	n	n	n	u
Cc1cc(C)c2c(C)c(C(=O)NCc3ccncc3)oc2c1	n	n	u	n	n
O=C(c1ccccc1Br)N1CCn2c1nc1ccccc12	n	n	n	n	3.66µM
CCOC(=O)CCNC(=O)N1CCCC(CNS(=O)(=O)Cc2ccccc2)C1 (configuration not stated)	n	n	n	n	n
Cc1[nH]n(-c2nc(-c3cccc([N+](=O)[O-])c3)cs2)c(=O)c1C	n	u	16.4µM	n	n
COc1ccccc1CCNC(=O)c1cnn2c(C(F)F)cc(C)nc12	n	n	n	n	n
CCOc1ccc(NC(=O)c2ccc(OCC3CCCO3)cc2)cc1S(=O)(=O)N(CC)CC (configuration not stated)	n	u	2.6µM	n	n
CCc1ccc(CNC(=O)CCCn2c(=O)c3cccn3c3cccnc32)cc1	n	n	n	n	n
CCOC(=O)c1c(-c2ccccc2)nnn1-c1nc(OCC)nc(N2CCCCC2)n1	n	u	21µM	u	15µM
O=c1[nH]c(/C=C/c2ccccc2F)nc2ccccc12	3.7µM	u	2.6µM	4.6µM	8.2µM
Clc1cccc(N2CCN(CCNc3nc4ccccc4n4cnnc34)CC2)c1	n	21µM	n	n	n
